Each structure is given as a SMILES string. Calls of active or inactive are those of the source. Calls follow the shape of the dose curve; as a rule, active = well fitted curve in the direction sought with a large enough effect in the repeat runs; inconclusive = weak or mixed curves; inactive = flat fitted curve, though single readings scatter.
% is scaled to controls: 0 for no effect and ±100 for the full control effect.

A short description of this assay: qHTS assay to test for compound auto fluorescence at 535 nm (green) in HEK293 cells (AID 720680). To be noted: green autofluorescence 485/535 nm; series mostly up to 91.3 µM. The text has this: U.S. Tox21 Program National Center for Advancing Translational Sciences [NCATS] NIH Chemical Genomics Center [NCGC] U.S. Environmental Protection Agency [EPA] National Institutes of Environmental Health Sciences [NIEHS] National Toxicology Program [NTP] U.S. Food and Drug Administration [FDA] Tox21 Assay Overview: Compound auto fluorescence often interferes with screening of the compound library against various biological targets and signaling pathways. Some of these compounds may have fluorophoric properties. Such properties may interfere with the assay outputs resulting in false positives and/or negatives. To decrease such complications and ensure the compound activities are relevant in terms of biological response, the Tox21 10K compound library was screened for auto fluorescence. From the fluorophores used as reporter signals in our screening assays, the auto fluorescence equivalencies of compounds against three fluorophores have been evaluated: Triamterene, Fluorescein and Rose Bengal sodium for blue, green and red fluorescence, respectively. The fluorescence intensities were measured using Excitation/Emission wavelengths at 405/460nm, 485/535nm and 540/590nm for blue, green and red labels, respectively. This assay includes the green fluorescence data.
Tox21 Assay Protocol Summary: 2,000 HEK293 cells in 5 uL of culture medium containing 10% dialyzed FBS per well were dispensed into black wall/clear bottom 1536-well plates using a Multidrop Combi Dispenser (Thermo Scientific). The assay plates were incubated for 4-5 hr at 37C to allow cell attachment to the well bottom, followed by the transfer of 23 nL compound or DMSO vehicle by a pintool work station (Kalypsys, San Diego, CA). After the assay plates were incubated overnight at 37C and 5% CO2, fluorescence intensities in the assay plates were measured by an Envision (PerkinElmer, Shelton, CT) plate reader using three labels for measuring blue, green and red fluorescence at […] 460, 535 and 590nm respectively.
(In general: In qHTS, concentration-response curves come from the screen itself.)
`OC(CCN1CCCCC1)(c1ccccc1)C1CCCCC1` (stereo not given): the call was inactive.

Turning to `CCN(CC)CCc1nc(-c2ccccc2)no1`, the fluorescence, % of fluorescein was -0.143% [at 18.6 µM] (inactive).

For the compound `COC(=O)CSc1cc(N=c2sc(=O)n3n2CCCC3)c(F)cc1Cl`, the call was inactive. Same read-out and setting: the result for `NC1CCN(c2nc3c(cc2F)c(=O)c(C(=O)O)cn3-c2ccc(F)cc2F)C1` (stereo not given) reads “inactive”; that for `CCCC(=O)OCC`, “inactive”. On the same count and under the same terms, as for `CCCC[C@H]1CN(CC2CCOCC2)C(=O)OC12CCN(C1(C)CCN(C(=O)c3c(C)ncnc3C)CC1)CC2`, the entry is “inactive”; as for `Cc1ccc(C(N)=O)cc1N`, “inactive”; as for `CC[C@H](C)[C@H](N)C(=O)O`, “inactive”. The same measure, in the same setting: the result for `C=CCCCCCC` reads “inactive”; that for `O=C(/C=C/c1ccc(O)c(O)c1)O[C@@H]1C[C@](O)(C(=O)O)C[C@@H](O)[C@H]1O`, “inactive”; that for `Cc1cc(C)c(S(=O)(=O)O)cc1N=Nc1cc(S(=O)(=O)O)c2ccccc2c1O`, “inactive”.

For the compound `S=C(S)NCCNC(=S)S`, the call was inactive. Consider `CC1CCc2cc(F)cc3c(=O)c(C(=O)O)cn1c23` (stereo not given), for which the compound was called inactive. Still for that read-out and setting: as for `ClC(Cl)(Cl)c1ccc(C(Cl)(Cl)Cl)cc1`, the entry is “inactive”. Take `O=C(O)C1CCC(C(=O)O)CC1` (stereo not given): the outcome was inactive.

With `C[Si](C)O[Si](C)(C)O[Si](C)(C)O[Si](C)C`, the call was inactive. With `OCCC1CCCCN1` (stereo not given), the call was inactive. Same read-out and setting: as for `O=C(c1ccc(O)cc1)c1ccc(O)cc1`, the entry is “inactive”; as for `CN(C(=O)CCCOc1ccc2[nH]c(=O)ccc2c1)C1CCCCC1`, “inactive”; as for `Cc1ccc(C)o1`, “inactive”.

Turning to `CC(O)C1CCCCC1` (stereo not given), the outcome was inactive.

Take `COCCCCCCCCOCCC[Si](C)(O[Si](C)(C)C)O[Si](C)(C)C`: the compound was called inactive. Consider `CCCCOc1cc(C(=O)OCCN(CC)CC)ccc1N`, for which the fluorescence, % of fluorescein was 0.0482% [at 18.6 µM] (inactive).

`OCC1CC2CC1C1CCC(CO)C21` (stereo not given): the call was inactive. On the same count and under the same terms, the result for `O=C(O)Cc1cc(I)c(Oc2ccc(O)c(I)c2)c(I)c1` reads “inactive”.

Regarding `CCCCc1cc2ccccc2c(OCCN(C)C)n1`, the fluorescence, % of fluorescein was -0.0691% [at 18.6 µM] (inactive). For the compound `CC1=CCC(C(C)C)C=C1` (stereo not given), the compound was classed as inactive. With `N#Cc1cc2ccccc2c2ccccc12`, the compound was called inactive. Still for that read-out and setting: as for `CC(=O)OCCc1ccccc1`, the entry is “inactive”; as for `CCCCCCCCCC(=O)OCC`, “inactive”; as for `CC(=O)CC(=O)c1ccccc1`, “inactive”. On the same count and under the same terms, the result for `CCOC(=O)C1=NN(c2ccccc2)C(=O)C1` reads “inactive”; that for `C=C(C)C(=O)OCCOc1ccccc1`, “inactive”. Still for that read-out and setting: the result for `C=CC[N+]1([C@H]2C[C@H]3[C@@H]4CC[C@H]5C[C@H](OC(C)=O)[C@@H](N6CCCCC6)C[C@]5(C)[C@H]4CC[C@]3(C)[C@H]2OC(=O)CC)CCCCC1` reads “inactive”; that for `CC(=O)c1c(C)c([N+](=O)[O-])c(C(C)(C)C)c([N+](=O)[O-])c1C`, “inactive”. For `O=C(O)COC(=O)Cc1ccccc1Nc1c(Cl)cccc1Cl`, the fluorescence, % of fluorescein was 0.0784% [at 18.6 µM] (inactive). Regarding `O=C(O)Cn1c(C(=O)Nc2nc(-c3ccccc3Cl)cs2)cc2ccccc21`, the result was inactive. On the same count and under the same terms, as for `O=C=NC1CCC(CC2CCC(N=C=O)CC2)CC1` (stereo not given), the entry is “inactive”; as for `COCCOCCOCCOCCOC`, “inactive”. `O=C(Cl)c1c(Cl)cccc1Cl`: the compound was classed as inactive.

Values taken from PubChem BioAssay (Tox21).
